ChEMBL document CHEMBL3433997, “St. Jude Leishmania screening dataset” (2016)

Key:
Format in all cases: functional
[1] = target: Solute carrier family 2, facilitated glucose transporter member 1 (Homo sapiens) (UniProt P11166); experiment: ST_JUDE_LEISH: Cytotoxicity at 2uM final concentration against transgenic Leishmania Mexicana promastigotes LmGLUT1 that are glucose transport deficient and complemented with the human glucose transporter GLUT1. Activity is measured by DNA content using SYBR green in vitro
Sequence of Solute carrier family 2, facilitated glucose transporter member 1 (Homo sapiens) (P11166 whole entry): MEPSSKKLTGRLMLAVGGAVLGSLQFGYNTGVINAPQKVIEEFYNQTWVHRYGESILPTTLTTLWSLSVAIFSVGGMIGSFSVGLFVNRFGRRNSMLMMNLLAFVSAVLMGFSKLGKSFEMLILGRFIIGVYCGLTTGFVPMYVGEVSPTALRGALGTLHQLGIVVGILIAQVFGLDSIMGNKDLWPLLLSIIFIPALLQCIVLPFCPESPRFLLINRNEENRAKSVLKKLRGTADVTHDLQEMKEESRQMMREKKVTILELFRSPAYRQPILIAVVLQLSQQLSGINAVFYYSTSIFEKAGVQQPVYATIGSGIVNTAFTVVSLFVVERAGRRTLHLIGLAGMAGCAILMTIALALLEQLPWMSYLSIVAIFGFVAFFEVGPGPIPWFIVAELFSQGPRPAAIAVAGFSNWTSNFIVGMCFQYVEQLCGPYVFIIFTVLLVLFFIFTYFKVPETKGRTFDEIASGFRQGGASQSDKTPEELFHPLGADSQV

[2] = target: Hexose transporter 1 (Plasmodium falciparum) (UniProt O97467); experiment: ST_JUDE_LEISH: Cytotoxicity at 2uM final concentration against transgenic Leishmania Mexicana promastigotes LmPfHT that are glucose transport deficient and complemented with the Plasmodium falciparum hexose transporter. Activity is measured by DNA content using SYBR green in vitro
[3] = target: Glucose transporter (Leishmania mexicana) (UniProt O61059); experiment: ST_JUDE_LEISH: Cytotoxicity at 2uM final concentration against transgenic Leishmania Mexicana promastigotes LmGT2 that are glucose transport deficient and complemented with the L. Mexicana glucose transporter 2. Activity is measured by DNA content using SYBR green in vitro

Row | Structure (SMILES) | inhibition [1] [%] | inhibition [2] [%] | inhibition [3] [%]
1 | CCCCCN1CCCN(Cc2cccc(NC(=O)c3ccc4ccccc4c3)c2)CC1 | 4.56 | 4.49 | 4.95
2 | Cc1cc(N[C@@H](CC(C)C)C(=O)NCCOc2ccccc2)nc(NCCc2ccccc2)n1 | 1.89 | 0.4 | 2.69
3 | CCN(CC)CCCNc1nccc(N2CCc3ncnc(Nc4ccc(OCc5cccc(F)c5)c(Cl)c4)c3C2)n1 | 7.17 | 9.1 | 7.87
4 | Cc1nc2c(s1)c(=O)cc(CCc1cccc(F)c1F)n2CC(=O)N(Cc1ccc(-c2ccc(C(F)(F)F)cc2)cc1)C1CCN(C(C)C)CC1 | 1.07 | 0.83 | 1.78
5 | COc1ccc(CNCc2ccccc2)cc1-c1ccc(S(=O)(=O)NCCN2CCCC2)c(F)c1 | 18.3 | 13 | 10.7
6 | O=C(Nc1cccc(CN2CCCN(Cc3ccc(O)cc3)CC2)c1)c1cccc(F)c1 | 10.8 | 10.4 | 9.62
7 | O=C(Nc1cccc(C(F)(F)F)c1)c1ccc(S(=O)(=O)NCC2CCN(CC3CCCCC3)CC2)cc1 | 3.47 | 2 | 3.8
8 | CCOc1ccc2c(=NN=Cc3cc(OC)c(OC)cc3OC)cc(C)[nH]c2c1 | 3.1 | 2.65 | -1.87
9 | O=C(Nc1cccc(CN2CCCN(Cc3ccc4c(c3)OCO4)CC2)c1)c1ccc(-c2ccccc2)cc1 | 4.21 | 3.52 | 0.89
10 | COc1ccc(CCN(C)CCc2ccc(NC(=O)c3cccc4c(=O)c5ccccc5sc34)cc2)cc1 | 2.21 | -0.35 | 0.2
11 | CN=c1nc(NN=Cc2ccccc2Cl)[nH]c(=Nc2cccc(C(F)(F)F)c2)[nH]1 | 8.53 | 8.1 | 4.76
12 | NC(=S)Cc1ccc2c(c1)OCO2 | -0.08 | -0.33 | -0.59
13 | COc1ccc2ncc(F)c(CCN3CC[C@@H](CNCc4cc(C)c5c(c4)OCCO5)C3)c2n1 | 7.09 | 8.46 | 5.39
14 | c1ccc(-c2cc(NCCCn3ccnc3)nc(-c3cccnc3)n2)cc1 | 2.2 | 3.19 | 0.94
15 | c1ccc2c(Nc3ccc(Oc4ccc(Nc5c6ccccc6nc6ccccc56)cc4)cc3)c3ccccc3nc2c1 | 2.32 | 0.88 | -1.82
16 | O=C(Nc1ccc(N2CCN(Cc3c[nH]c4cc(F)ccc34)CC2)cc1)c1ccccc1-c1ccc(C(F)(F)F)cc1 | 7.38 | 4.06 | 3.31
17 | COc1ccc(CCNc2ccnc3cc(Cl)ccc23)cc1OC | 2.61 | 2.36 | 0.21
18 | COc1ccc2nccc([C@@H](O)CN3CCC(NCc4cc5c(F)ccc(F)c5[nH]4)CC3)c2c1 | 21.9 | 29.8 | 2.77
19 | Cc1cccc(Nc2nccc(Nc3cccc(C(=O)NCCN4CCOCC4)c3)n2)c1 | 2.19 | 1.2 | 1.44
20 | COc1ccc(CNC2Cc3ccccc3C2)cc1-c1ccc(S(=O)(=O)NCc2cccnc2)s1 | 1.92 | 2.48 | 0.3
21 | Cc1ccc(-c2nc3cc(NC(=O)c4ccc([N+](=O)[O-])o4)ccc3o2)cc1Cl | 77 | 85.3 | 68.1
22 | Cn1c2ccccc2c2c3ccccc3c(CNC(CO)(CO)CO)cc21 | 13.8 | 12.7 | 6.67
23 | CC(C)(C)c1ccc(N2C(N)=NC(N)=NC2(C)C)cc1Cl | 9.03 | 7.39 | 5.67
24 | O=C(Nc1cccc(C(F)(F)F)c1)c1cccc(S(=O)(=O)NC2CCN(CC3CCCCC3)C2)c1 (stereo not drawn) | 0.18 | -0.46 | 2.99

Row | Structure (SMILES) | inhibition [1] [%] | inhibition [2] [%] | inhibition [3] [%]
25 | O=C(Nc1ccc(F)c([N+](=O)[O-])c1)Nc1cc(C(F)(F)F)ccc1Cl | 0.18 | 7.68 | 1.2
26 | Cc1cccc2nc(-c3cccc(-c4cccc(NC(=O)c5cnccc5C(F)(F)F)c4)c3)[nH]c12 | 3.64 | 0.6 | -3.32
27 | COc1ccc2nccc([C@@H](O)CN3CCC(NCCOc4ccc(F)cc4Cl)CC3)c2c1 | 9.75 | 11.6 | 4.96
28 | O=C(Nc1ccc(Cl)cc1)Nc1cccc(-c2cccc(-c3nc4cc(C(F)(F)F)ccc4[nH]3)c2)c1 | -0.58 | -0.83 | -2.27
29 | O=C(/C=C/c1ccc(Cl)c(Cl)c1)N1CCN(C(=O)Nc2ccc(F)c(Cl)c2)CC1 | 9.87 | 8.92 | 11.1
30 | CC1CNC(c2ccc(NC(=O)Nc3ccc(C4=NC(C)CN4)cc3)cc2)=N1 (stereo not drawn) | 4.6 | 5.64 | 3.84
31 | CC(C)(C)c1ccc(NC(=O)c2cccc(CN3CCCN(CC4CCCCC4)CC3)c2)cc1 | 3.24 | 1.77 | 3.88
32 | NCC1CCCN1Cc1ccc(-c2ccc(-c3nc4cc(C(F)(F)F)ccc4[nH]3)cc2)cc1 (stereo not drawn) | 3.73 | 1.2 | 1.46
33 | CCc1nc(N)nc(N)c1-c1ccc(C(C)(C)C)cc1 | 13 | 3.45 | 0.88
34 | CCC(N)(C#Cc1ccc(-c2c(C)[nH]c(C)c(Br)c2=O)cc1)CC | 2.45 | 2.05 | 0.36
35 | CCCNc1ccc2nccc(CCN3CCC(NCc4ccc5c(c4)NC(=O)CS5)CC3)c2n1 | 0.84 | 3.1 | 2.43
36 | CC(C)c1ccc2[nH]c(C(=O)NC3CCC(N4CCCc5ccc(C#N)cc5C4)CC3)cc2c1 (stereo not drawn) | 3.48 | 0.9 | 1.58
37 | CC1(C)N=C(N)N=C(N)C1c1ccc(Cl)c(Cl)c1 (stereo not drawn) | 0.69 | 2.94 | 1.36
38 | CS(=O)(=O)NCCCNCc1ccc(-c2ccc(-c3nc4cc(C(F)(F)F)ccc4[nH]3)s2)cc1 | 1.6 | 2.03 | 1.6
39 | CN1CCC(N2CCN(Cc3ccc(-c4ccc(-c5nc6cc(F)ccc6[nH]5)s4)cc3)CC2)CC1 | 2.75 | 2.55 | -0.25
40 | Cc1noc(C)c1-c1ccc2c(Nc3ccccc3C(C)(C)C)c(C(=O)NCc3cccc4ccccc34)cnc2c1 | 2.41 | 2.01 | 0.05
41 | COc1cc(Nc2nccc(N3CCC(NC(=O)c4cc5ccccc5s4)C3)n2)cc(OC)c1OC (stereo not drawn) | 0.5 | 0.56 | -0.45
42 | COc1ccc(NC(=O)CCNc2ccnc(NCCc3ccc(F)cc3)n2)cc1 | 2.48 | 2.27 | 1.75
43 | CCCc1cc(=O)[nH]c(-n2nc(C)cc2NC(=O)c2cc3ccccc3o2)n1 | 12.6 | 13.1 | 4.77
44 | CCCNC(=O)c1cncc(-c2cccc(CNC3Cc4ccccc4C3)c2)c1 | -1.27 | -1.42 | -1.3
45 | Cc1cccc(OC(C)C(=O)Nc2cc(C(F)(F)F)ccc2N2CCOCC2)c1 (stereo not drawn) | 2.38 | 3.02 | 6.44
46 | c1ccc(CCNCc2cccc(-c3ccccc3CNCc3ccc4c(c3)OCO4)c2)nc1 | 0.71 | 0.88 | 0.68
47 | COc1cc(Cc2cnc(N)nc2N)ccc1Oc1ccc(N)cc1 | 1.44 | 0.48 | 0.97
48 | CC(=O)Nc1ccc(CNCCc2ccc(NC(=O)c3cc(Cl)cc(Cl)c3)cc2)cc1 | -0.73 | 0.23 | -1.09

Row | Structure (SMILES) | inhibition [1] [%] | inhibition [2] [%] | inhibition [3] [%]
49 | O=C(Nc1ccc(Cn2ncc(N3CCCNCC3)c(Cl)c2=O)cc1)Nc1cccc(C(F)(F)F)c1 | 0.62 | 1.58 | -2.08
50 | Cc1ccn2cc(-c3ccc(NC(=O)c4ccc(Br)o4)cc3)nc2c1 | 1.17 | 2.74 | 0.61
51 | Cc1cccc(-c2nc3[nH]c(=O)cc(NC(=O)C(C)C)n3n2)c1 | -2.8 | -2.49 | -1.3
52 | Cc1cc(Cl)c(S(=O)(=O)NC(C)(C)C)cc1OCC(=O)NC1CCCCC1 | -0.97 | 0.93 | 0.34
53 | O=C(Nc1ccc(Cn2ncc(N3CCCNCC3)c(Cl)c2=O)cc1)Nc1cc(Cl)cc(Cl)c1 | 2.15 | 3.38 | 0.75
54 | COc1ccc(CNCc2ccc(-c3ccc(-c4nc5cc(C(F)(F)F)ccc5[nH]4)s3)cc2)cc1 | 3.27 | 1.92 | 2.4
55 | CCN(CC)CCn1c(=N)n(CC(=O)c2ccc(-c3ccccc3)cc2)c2ccccc21 | 0.58 | 1.91 | 2.35
56 | COc1cc2c(cc1C(F)(F)F)N(C(=O)Nc1cc(OC(F)(F)F)cc(-c3cccnc3)c1)CC2 | -0.39 | 1.79 | -0.44
57 | N=c1n(Cc2ccccc2)c2ccccc2n1CC(O)c1ccc(Cl)c(Cl)c1 (stereo not drawn) | -0.72 | 1.71 | 1.3
58 | COC(=O)c1cccc(CNCc2ccc(-c3cccc(-c4nc5cc(C(F)(F)F)ccc5[nH]4)c3)cc2)c1 | 11.9 | 11 | 11.5
59 | c1ccc(Oc2ccc(Nc3ccnc4cc(-c5csc(CN6CCCCC6)n5)ccc34)cc2)nc1 | 0.24 | 1.27 | 0.89
60 | c1ccc(C(c2ccccc2)N2CCC(NCc3ccc(OCCCN4CCCCC4)cc3)CC2)cc1 | 8.52 | 11.3 | 10.7
61 | O=C(/C=C/c1ccc(Cl)c(Cl)c1)NCC1CCN(Cc2ccc(O)cc2)CC1 | 69.6 | 57.8 | 46.2
62 | Cc1cc2c(NC(=O)NC3CCN(CCc4ccccc4Cl)CC3)cccc2cn1 | 2.51 | 1.74 | 1.68
63 | CC(C)(C)C1CCC(CC2=C(C(=O)O)c3ccccc3C2=O)CC1 (stereo not drawn) | 1.16 | 0.47 | -1.33
64 | O=S(=O)(NCCN1CCCC1)c1ccc(-c2cccc(CNCc3ccc(F)cc3)c2)cc1 | 1.16 | 1.09 | -0.22
65 | COc1ccc(NC(=O)Nc2cccc(-c3ccc(-c4nc5cccc(C)c5[nH]4)s3)c2)cc1 | 6.52 | 5.29 | 3.22
66 | COc1cc(OC)cc(C(=O)Nc2ccc(Nc3nc(C)cc(N(C)C)n3)cc2)c1 | 6.01 | 12.8 | 6.54
67 | CCc1sc(-c2cc(Cl)ccc2OC)nc1C(=O)NCCN1CCCCC1 | 4.48 | 4.06 | 4.96
68 | CCNC(C)(C)CN(Cc1ccc(-c2ccc(C(F)(F)F)cc2)cc1)C(=O)Cn1c(SCc2ccc(F)cc2)nc(=O)c2c1CCC2 | 8.5 | 5.99 | 5.46
69 | O=c1nc(C=Cc2ccc(Br)cc2)oc2ccccc12 | 3.24 | 2.44 | 3.63
70 | CCn1c(C(C)C)cc2c3c(N)nc(N)nc3ccc21 | 50.6 | 61.1 | 42
71 | CCc1cn2c3c(cc(C(=O)N[C@@H](Cc4cccc(F)c4)[C@H](O)CNC4CCOCC4)cc13)N(C)S(=O)(=O)CC2 | -0.16 | 0.52 | 1.47
